Assay results taken from PubChem BioAssay AID686996 (Broad Institute, 2013).
The campaign covered roughly 350,000 compounds. About 1,900 (0.54%) were called active. What follows is part of a selection rich in actives, with near analogues and random picks from the rest. Unmarked numbers belong to inactive results.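 How the source made its calls: active means mean inhibition across replicates at least about 35%, with every replicate also reaching that limit (limit read from the data); inconclusive means only one of the two criteria met; inactive means neither criterion met.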

target: Caspase-6 (Homo sapiens) (UniProt P55212); test: human caspase-6 inhibitors, primary screen, biochemical, VEID-R110 fluorescence, single point, set 2 (AID 686996); details: purified caspase-6, Z-VEID-R110 cleavage fluorescence; at 12.5 µM; stronger effect = higher value;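 further: 0% = median of neutral control wells and 100% = no fluorescence left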
Sequence (P55212 24-179 limits assumed): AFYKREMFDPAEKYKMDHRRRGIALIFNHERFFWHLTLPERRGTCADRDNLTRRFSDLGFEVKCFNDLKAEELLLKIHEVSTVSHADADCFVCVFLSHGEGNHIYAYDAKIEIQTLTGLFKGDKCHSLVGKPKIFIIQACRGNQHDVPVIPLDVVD
Sequence (P55212 194-293 limits assumed): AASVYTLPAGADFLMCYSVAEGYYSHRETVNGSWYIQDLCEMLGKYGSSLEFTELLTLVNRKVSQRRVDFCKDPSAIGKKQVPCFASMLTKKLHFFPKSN

Row | SMILES | inhibition
1 | Oc1c(Cl)cc(Cl)c(Cl)c1Cc1c(O)c(Cl)cc(Cl)c1Cl | 45.1% (active)
2 | COc1cc(NC(=O)COC(=O)c2ccc([N+](=O)[O-])s2)cc(OC)c1OC | 87.1% (active)
3 | COc1ccc(NC(=O)c2sc(=O)n(Cc3ccc(S(=O)(=O)N(C)C)cc3)c2C)cc1 | -0.522%
4 | Cc1noc(C)c1S(=O)(=O)N(C)C[C@H]1OCCCC[C@@H](C)Oc2ccc(NC(=O)C3CCCCC3)cc2C(=O)N([C@H](C)CO)C[C@@H]1C | -3.38%
5 | O=C1OC(/C=C/c2ccccc2)=NC/1=C/c1ccco1 | 38.7% (active)
6 | C[C@@H]1CN([C@H](C)CO)C(=O)c2c(c3ccccc3n2C)-c2ccccc2CO[C@H]1CN(C)S(=O)(=O)c1ccccc1F | -0.557%
7 | CN(C)CCCNC(=O)C[C@H]1CC[C@H]2[C@@H](COC[C@H](O)CN2C(=O)c2ccncc2)O1 | 0.773%
8 | Cc1cccc(NC(=S)NCc2ccc3[nH]c4c(c3c2)CCCC4)c1 | -0.948%
9 | O=C(O)CCn1c(O)c(C=C2N=c3ccccc3=N2)sc1=S | 35.5% (active)
10 | COc1cccc(CNC(=O)[C@H]2CCCN2C(=O)[C@H]2CCCN2C(=O)C2CCCCC2)c1 | 5.61%
11 | O=C(NNC(=O)c1ccccc1O)c1ccccc1O | 73.9% (active)
12 | CCO[C@@H]1OC(C(=O)N2CCOCC2)=C[C@H](C)[C@H]1CCCO | -0.276%
13 | COCCNC(=O)CSc1nc(N)c(NC(=O)c2ccco2)c(=O)[nH]1 | 2.38%
14 | Cc1ccc(S(=O)(=O)/N=C2\C=C(NS(=O)(=O)c3ccc(C)cc3)C(=O)c3ccccc32)cc1 | 62.8% (active)
15 | CO[C@@H]1CN(C)C(=O)c2ccc(NS(=O)(=O)c3cccc(C)c3)cc2OC[C@@H](C)NC[C@H]1C | -0.731%
16 | O=C(CCC(=O)c1ccccc1)NCc1cccc(C(F)(F)F)c1 | -0.291%
17 | O=C(C[C@H]1CC[C@@H]2[C@H](COC[C@@H](O)CN2C(=O)Nc2cccc(F)c2)O1)NCc1ccccc1F | 0.624%
18 | CCOc1ccc(CCNC(=O)Nc2ccccc2)cc1OCC | -1.26%
19 | CCOc1ccc(OCC)c(NC(=O)CCS(=O)(=O)c2ccc(C)cc2)c1 | 0.288%
20 | Cc1cc2nc3c(=O)[nH]c(=O)nc-3n(C[C@H](O)[C@H](O)[C@H](O)CO)c2cc1C | -54.4%
21 | O=C(Nc1ccc(-c2ccccc2)cc1)[C@@H]1[C@@H](CO)[C@@H]2Cn3c(cccc3=O)[C@H]1N2Cc1ccncc1 | 0.424%
22 | C=C1c2c(Cl)ccc(O)c2C(O)=C2C(=O)[C@]3(O)C(O)=C(C(N)=O)C(=O)[C@@H](N(C)C)[C@@H]3[C@@H](O)C12 (some centres not stated) | 73.9% (active)
23 | O=C(C1=C[C@@H](c2ccccc2)C[C@@H](OCCCCO)O1)N1CCN(Cc2ccccc2)CC1 | -1.99%
24 | COC(=O)c1cccc(N2C(=O)C3C4C=CC(CC4)C3C2=O)c1 (configuration not stated) | 3.07%

Row | SMILES | inhibition
25 | C/C=C/c1ccc([C@@H]2[C@H](CO)N(S(=O)(=O)Cc3ccccc3)C23CN(C(=O)C2CCOCC2)C3)cc1 | 0.958%
26 | O=C(C1CCC1)N1CC[C@@H]2[C@H]1c1cc(C#Cc3ccc(F)cc3)ccc1N[C@@H]2CO | 1.04%
27 | NC1=CC(=O)C(=O)c2cccnc21 | 93.8% (active)
28 | Cc1noc(C)c1NC(=O)N(C)C[C@H]1Oc2c(NC(=O)c3nc4ccccc4s3)cccc2C(=O)N([C@@H](C)CO)C[C@@H]1C | -1.84%
29 | C[C@@H]1CN([C@@H](C)CO)S(=O)(=O)c2ccc(C3=CCCCC3)cc2O[C@@H]1CN(C)C(=O)CN(C)C | 0.621%
30 | COc1ccc(S(=O)(=O)Nc2ccc3c(c2)CC(=O)N([C@@H](C)CO)C[C@@H](C)[C@@H](CN(C)C)O3)cc1 | 2.95%
31 | O=C(c1snnc1-c1ccccc1)N1CCOCC1 | -0.096%
32 | N#Cc1c(C(F)(F)F)cc(-c2ccc(Cl)cc2)nc1SCC(=O)O | -2.92%
33 | C/C=C/c1ccccc1[C@@H]1[C@@H](CO)N(C(=O)CN2CCOCC2)[C@H]1C#N | -0.139%
34 | C[C@@H](O)C#Cc1cnc2c(c1)C(=O)N([C@@H](C)CO)C[C@H](C)[C@@H](CN(C)CC1CCCCC1)O2 | 2.32%
35 | O=C(N[C@H]1CC[C@H](CCNS(=O)(=O)c2ccc(F)cc2)O[C@H]1CO)C1CCCC1 | 2.12%
36 | C[C@@H]1CN([C@H](C)CO)C(=O)Cc2cc(NC(=O)Cc3ccccc3)ccc2O[C@H]1CN(C)S(=O)(=O)c1cccs1 | -1.84%
37 | Cc1n[nH]c(=O)nc1N/N=C/c1cccs1 | 0.991%
38 | CCN1CCN(C(=O)C2CCN(S(=O)(=O)c3cc(Cl)ccc3Cl)CC2)CC1 | -3.59%
39 | COc1ccc(-c2cc(=O)oc3cc(OCC(=O)N[C@@H](Cc4c[nH]c5ccccc45)C(=O)O)ccc23)cc1 | 5.8%
40 | CCC(=O)N1[C@H](C(=O)NC2CCC2)[C@@H](CO)[C@@H]2Cn3c(cccc3=O)[C@@H]21 | 0.371%
41 | CCC(=O)N1[C@H](C(=O)OC)[C@@H](CO)[C@@H]2Cn3c(ccc(-c4cccc(F)c4)c3=O)[C@@H]21 | -0.171%
42 | CCC(=O)N1C[C@@H](C)[C@H](OC)CN(C)C(=O)c2cc(NC(=O)NC3CCCC3)ccc2OC[C@H]1C | 0.917%
43 | C[C@@H]1CN([C@H](C)CO)C(=O)Cc2cc(NC(=O)CCN3CCOCC3)ccc2O[C@H]1CN(C)C | 0.558%
44 | CC=Cc1ccc2n(c1=O)C[C@@H]1[C@@H](CO)[C@H](C(=O)N(C)C)[C@H]2N1CCc1ccccc1 (mixture of isomers) | -1.44%
45 | C[C@H](NC(=O)C[C@@H]1C[C@@H]2c3cc(NC(=O)Nc4ccc(C(F)(F)F)cc4)ccc3O[C@@H]2[C@H](CO)O1)c1ccccc1 | -2.54%
46 | C[C@H](CO)N1C[C@H](C)[C@H](CN(C)C(=O)C2CCOCC2)Oc2ncc(-c3ccccc3F)cc2C1=O | -2.04%
47 | Cc1cc(N=Nc2ccc3ccccc3c2)ccc1O | 2.65%
48 | O=C(C[C@H]1CC[C@@H](NC(=O)Nc2ccc(F)cc2)[C@@H](CO)O1)NCCN1CCCC1 | -1.07%

Row | SMILES | inhibition
49 | C[C@H](CO)N1C[C@H](C)[C@H](CN(C)C(=O)NC2CCCCC2)Oc2ccc(NC(=O)CCCN(C)C)cc2CC1=O | 1.62%
50 | O=C(CN1CCN(S(=O)(=O)c2cc(Cl)ccc2Cl)CC1)c1ccc(O)c(O)c1 | 35.7% (active)
51 | CC=Cc1ccc2n(c1=O)C[C@@H]1[C@@H](CO)[C@H](C(=O)N[C@H](C)c3ccccc3)N(C(=O)c3cnccn3)[C@H]21 (mixture of isomers) | -3.98%
52 | COc1ccccc1C#Cc1cnc2c(c1)C(=O)N([C@@H](C)CO)C[C@H](C)[C@@H](CN(C)C(=O)CC1CC1)O2 | -4.85%
53 | CCOC(=O)c1ccc(NC(=O)Cc2cccs2)cc1 | 0.303%
54 | COc1ccc(NC(=O)O[C@H]2[C@H](OC(=O)Nc3ccc4c(c3)OCO4)[C@@H](OC(=O)Nc3ccc4c(c3)OCO4)[C@@H](OC)O[C@@H]2CO)cc1 | -3.42%
55 | CC(C(=O)NC1CCS(=O)(=O)C1)N1C(=O)/C(=C/c2ccc(Cl)cc2)SC1=S (configuration not stated) | 4.77%
56 | COc1ccccc1CN1CC[C@@H]2[C@@H](CO)Nc3ccc(C#Cc4ccccc4)cc3[C@@H]21 | 0.663%
57 | O=C(Nc1ccc2c(c1)OCCO2)C1CCCC1 | 35.2% (active)
58 | COc1c(O)cc2oc(-c3ccc(O)c(O)c3)cc(=O)c2c1O | 39.1% (active)
59 | CCOC(=O)c1ccc(NC(=O)c2c(NCc3ccccc3)[nH]c(=O)[nH]c2=O)cc1 | 0.97%
60 | COc1ccccc1CNc1nc(Nc2ccccc2Cl)c2sccc2n1 | -1.14%
61 | C[C@H](O)C#Cc1ccc([C@@H]2[C@H](CO)N3CCCCN(CC4CC4)C[C@@H]23)cc1 | 4.05%
62 | COc1ccc(S(=O)(=O)Nc2cccc3c2O[C@H](CN(C)Cc2ccc4c(c2)OCO4)[C@H](C)CN([C@@H](C)CO)C3=O)cc1 | 0.634%
63 | Cc1ccc(NC(=O)OCCNC(=O)c2ccncc2)cc1 | 2.78%
64 | COC(=O)c1cn(C(=O)c2ccc(Cl)cc2)c2ccccc12 | 0.734%
65 | COc1ccc(S(=O)(=O)Nc2ccc3cn[nH]c3c2)cc1[N+](=O)[O-] | 9.88%
66 | C[C@@H]1CN([C@@H](C)CO)C(=O)c2cccc(NC(=O)Nc3ccc4c(c3)OCO4)c2O[C@H]1CN(C)C(=O)Nc1cccc2ccccc12 | -2.55%
67 | CCC(=O)N(C)C[C@H]1Oc2ncc(C#Cc3cccnc3)cc2C(=O)N([C@H](C)CO)C[C@H]1C | 2.38%
68 | O=C(CCN1C(=O)c2ccccc2C1=O)Nc1cccc(F)c1 | -0.612%
69 | Cc1cc(C)cc(C(=O)NC2C(=O)N3C(C(=O)O)=C(CSc4nnc(C)s4)CSC23)c1 (configuration not stated) | 9.95%
70 | O=C(Nc1ccccc1C(=O)Nc1ccncc1)c1ccc([N+](=O)[O-])cc1 | -0.84%
71 | O=C(COC(=O)Cc1ccc(Cl)cc1Cl)NCc1ccco1 | 3.33%
72 | CC(=O)N(C1=C(Cl)C(=O)c2ccccc2C1=O)c1ccc(C(=O)O)cc1 | 91% (active)
